# Assay: small-molecule microarray binders of probe aEGFR, primary screen, biochemical, biotinylated probe, 635/667 nm fluorescence (AID 1097);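 also: probe is a biotinylated anti-EGFR antibody binding compounds printed on slides; score combines fluorescence near 667 nm and signal to noise of each spot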
# Conditions: higher = more signal
row,Structure (SMILES),composite z-score
1,CCOC(=O)C[C@H]1[C@H](OC(=O)c2cc3ccccc3oc2=O)[C@@H](NC(=O)c2ccc(-c3ccccc3)cc2)c2cc(OCCCO)ccc2N1C(=O)c1ccccc1,0.0526
2,COC(=O)[C@@]1(Cc2ccc(OC)cc2)[C@H]2c3cc(C(=O)N(C)C)n(C[C@H](O)CO)c3C[C@H]2CN1C(=O)c1ccccc1,0.269
3,CC(C)[Si](C#C[Si](C(C)C)(C(C)C)C(C)C)(O[C@H](C)c1cn([C@H](CO)Cc2ccccc2)nn1)C(C)C,-0.133
4,CCOC(=O)C1=CC[C@@H](c2ccccc2C(F)(F)F)N(S(=O)(=O)c2ccc(C)cc2)[C@H]1c1ccc(C#N)cc1,-0.0061
5,C[N+](C)(C)CCCC[C@@H]1NC(=O)[C@H]2C[C@@H](C(=O)NCCCCCCN)[C@@H](c3ccc(O)cc3)N2C1=O,0.155
6,CC(C)N1CC=CC23O[C@@H]4C=CCOC(=O)[C@@H]4[C@H]2C(=O)N(CCCO)[C@@H]3C1=O (stereo partly specified),-0.178

# Reference: PubChem BioAssay
